Bioassay records: PubChem, National Center for Advancing Translational Sciences (NCATS)
Rows were chosen to be rich in hits. Some 18% of all compounds tested hit in one or more screens of this group.
VDR inh: vitamin D3 receptor (human) inhibition. 0.93% of 400,000 active. Potency, µM, hits mostly inhibitors. VDR-SRC2-3 peptide fluorescence polarization, 2 h. P11473
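The screen uses fluorescence polarization to detect compounds that interfere with recruitment of the SRC2-3 coactivator peptide to VDR; plates are read after 2 h at room temperature.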
GCN5L2 inh-1: blocks human GCN5L2 histone acetyltransferase | Q92830 | GCN5L2 HAT assay, ThioGlo1 CoA-SH fluorescence | Potency, µM (titrated, usually from 58.9 µM), most hits filed as inhibitors | 0.21% of 390,000 active
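Titration-based screen in which CoA formation is detected via maleimide probe ThioGlo1 (50uM) turning fluorescent on thiol reaction; substrates H3(1-25) 75uM and acetyl-CoA 70uM, GCN5L2 20nM, 20 min incubation at room temperature.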
TDP1 cell noCPT: qHTS for Inhibitors of human tyrosyl-DNA phosphodiesterase 1 (TDP1): qHTS in cells in absence of CPT. Potency, µM (highest dose often 46.2 µM), most hits filed as inhibitors. DT40 Tdp1-/- hTDP1 cells, no CPT, ATP luminescence, 48 h. 15% of 420,000 active; further: nearly all actives have a fitted effect of over 55% in size
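Readout: luminescence from CellTiter-Glo after 30 min in the dark at RT. Cells: DT40 Tdp1-/- with stable hTDP1, 400/well. Exposure: compounds alone, ≥48 hr, 37 °C.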
DT40 TDP1 CPT: DT40-hTDP1 cell growth loss with CPT; 12% of 420,000 active; Potency, µM (series often up to 46.2 µM), actives largely listed as inhibitors; chicken DT40 Tdp1-/-;hTDP1 cells + 20 nM CPT, ATP luminescence, 48 h; AID 686979; further: nearly all actives have a fitted effect of over 55% in size
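Chicken DT40 Tdp1-/- cells complemented with human TDP1, 400 cells/well, exposed to compounds plus 20 nM camptothecin for at least 48 h at 37 C; viability read as ATP content by CellTiter-Glo luminescence.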
TDP1 inh: TDP1 (human) enzyme inhibition; Potency, µM (titrated, usually from 130 µM), hits mostly inhibitors; recombinant TDP1, AlphaScreen DNA substrate cleavage; Q9NUW8; 0.28% of 350,000 active; further: nearly all actives have a fitted effect of over 40% in size
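E. coli-derived human Tdp1, 1 nM final. Cpd preinc 15 min RT; substrate 15 nM final, 5 min RT; AS bead mix 10 ug/ml final, 10 min RT. Signal loss = tyrosine-FITC cleavage. No-enzyme wells = max signal.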
PLK1 PBD block: blocks phosphopeptide binding to human PLK1 polo-box domain; 2.8% of 360,000 active; P53350; Potency, µM, usual class: inhibitors; Plk1 PBD binding of FITC phosphopeptide, fluorescence polarization; further: series mostly up to about 57 µM; nearly all actives have a fitted effect of over 65% in size
GCN5L2 inh-2: human KAT2A HAT inhibition, hit confirmation. shares compounds with GCN5L2 inh-1. GCN5L2 HAT, ThioGlo1 CoA fluorescence, 20 min. Potency, µM, usual class: inhibitors. 70% of 140 active
VDR confirm: confirmation of human vitamin D receptor inhibitors | shares compounds with VDR inh | VDR-coactivator inhibition assay, qHTS confirmation | Potency, µM, hits mostly inhibitors | 89% of 840 active | AID 602199
VDR FP fluor: confirmation of human VDR-coactivator binding inhibitors, fluorescein label | shares compounds with VDR inh | VDR-coactivator binding, fluorescein fluorescence polarization | Potency, µM (highest dose often 57.1 µM), usual class: inhibitors | 48% of 840 active | AID 602200
VDR bla: VDR (human) inhibition, cell-based beta-lactamase validation; shares compounds with VDR inh; 23% of 840 active; AID 602202; Potency, µM (highest dose often 46.1 µM), hits mostly inhibitors; VDR beta-lactamase reporter cells, FRET ratio; cells co-treated with VDR agonist LG190178
VDR cytotox: counter-screen for vitamin D receptor inhibitors: cytotoxicity. shares compounds with VDR inh. cytotoxicity counter-screen, cell viability, qHTS. Potency, µM (titrated, usually from 48.3 µM), hits mostly cytotoxic. 18% of 840 active. AID 602204; further: nearly all actives have a fitted effect of over 75% in size
Numbers stand for hits; i = inactive; ? = inconclusive; nt = not tested or not shown; [ ] = dose if it differs, or a comment. The call rests on the fitted dose curve; in most records, active means well fitted curve in the direction sought with a large enough effect; inconclusive means small, poorly fitted or top-dose-only effect, or another doubt; inactive means no such curve, though single readings can be large; an effect the other way counts as inactive or inconclusive.

SMILES	VDR inh	GCN5L2 inh-1	TDP1 cell noCPT	DT40 TDP1 CPT	TDP1 inh	PLK1 PBD block	GCN5L2 inh-2	others
Cc1cc(O)c(C(=O)/C=C/c2ccc(Cl)cc2)c(=O)o1	?	?	?	?	nt	i	nt
COc1cc(SC)ccc1C(=O)Nc1ccon1	i	i	i	i	i	?	nt
O=C1NC(Cc2ccc(O)cc2)c2nc3ccc(Br)cc3c(=O)n2-c2ncccc21 (stereo unspecified)	nt	nt	?	i	nt	i	nt
CCOC(=O)c1cnc(SCCN2CCOCC2)nc1N	i	i	i	i	i	?	nt
Nc1ccc(-c2nc3cc(N)ccc3n2CCO)cc1	i	?	i	i	nt	i	18.2
Cc1cc(N2C(=O)C(O)=C(C(=O)c3cc4ccccc4o3)C2c2cccc(Br)c2)no1 (stereo unspecified)	?	?	?	?	i	26.7µM	?
CCn1c2ccccc2c2nc3cc(S(=O)(=O)N4CCOCC4)ccc3nc21	28.2µM	?	13µM	14.6µM	i	0.67µM	?	VDR confirm=5.97;VDR FP fluor=?;VDR bla=i;VDR cytotox=?
Nc1ccc(C(=O)N2CCN(S(=O)(=O)c3ccc4c(c3)OCCCO4)CC2)cc1[N+](=O)[O-]	i	i	?	?	i	i	nt
Cc1cccc(C)c1NC(=O)CN(c1ccccn1)S(=O)(=O)c1ccccc1	i	i	i	i	i	i	nt
COc1ccc(Cl)cc1NS(=O)(=O)c1cccc2cccnc12	i	?	?	?	nt	i	nt
CC(=O)NC(=S)Nc1sc2c(c1C(N)=O)CCC(C)C2 (stereo unspecified)	i	20µM	i	i	i	i	32.4
CSc1ccccc1C(=O)Nc1ncn[nH]1	i	35.5µM	i	i	i	i	32.4
CCOC(=O)c1sc(NC(=O)CSc2nnc(Cc3ccccc3)o2)c(C#N)c1C	12.6µM	?	16.4µM	11.6µM	i	1.68µM	10.2	VDR confirm=2.99;VDR FP fluor=?;VDR bla=i;VDR cytotox=i
O=C(Nc1cccc(S(=O)(=O)NC2=NCCC2)c1)c1cc(-c2ccco2)nc2ccccc12	i	12.6µM	i	i	nt	?	?
CN(C)/C=C1\C=C2C(=O)c3ccccc3N2C1=O	i	17.8µM	i	i	i	i	36.3
Cc1ccc2c(c1)cc1c(=O)n(CC(=O)N3CCCCC3)nc(C)n12	i	i	?	i	i	nt	nt
CN(C(=O)CO)c1c(I)c(C(=O)NCC(O)CO)c(I)c(C(=O)NCC(O)CO)c1I (stereo unspecified)	nt	nt	i	i	nt	nt	nt
Nc1c(C(=O)N2CCCCC2)sc(=S)n1-c1ccccc1	?	?	?	20.6µM	i	2.99µM	?	VDR confirm=7.08;VDR FP fluor=7.08µM;VDR bla=i;VDR cytotox=i
Cc1ccc(NC(=O)c2nc[nH]c2C(=O)NCCCCCCNC(=O)c2[nH]cnc2C(=O)Nc2ccc(C)cc2)cc1	i	i	?	?	i	i	nt
